We go through 39 compounds from the supplement of paper PMC7366291.

Where a name gives a salt, the structure may show the parent alone. ± gives the standard deviation of the averaged measurements.

The subject of this assay is Danio rerio Tg(wt1b:EGFP) embryo, pronephros. Briefly: glomerular width (mean of left and right), fold change vs DMSO control; higher = wider glomerulus. The note with it: 25 µM; exposure: 24-48 hpf. Put shortly:
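Dechorionated Tg(wt1b:EGFP) zebrafish embryos were incubated at 28.5°C from 24 to 48 hpf with 25 μM compound in HEPES-buffered E3 containing 0.5% DMSO and 0.003% PTU. Distances and angles between 16 manually set points on maximum projections of dorsal pronephros images were measured in Fiji, with values over 2 SD from the feature mean excluded. Each feature is a fold change relative to the mean of same-day DMSO-treated embryos.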
Consider `CCCNC(C)(C)COC(=O)c1ccccc1` [Meprylcaine hydrochloride], for which the glomerular width stood at 0.936 ± 0.03.

As to `CC(C)NC[C@H](O)COc1ccc(CC(N)=O)cc1` [(S)-(-)-Atenolol], the glomerular width turned out to be 0.918 ± 0.067.

As for `Cc1cc(NS(=O)(=O)c2ccc(N)cc2)no1` [Sulfamethoxazole], the glomerular width was determined as 1.05 ± 0.026.

Consider `CN(C)CCN1C(=O)c2ccccc2N(C)c2ccccc21` [Dibenzepine hydrochloride], for which the glomerular width came to 1.08 ± 0.047.

On to `COc1cccc2c1C(=O)c1c(O)c3c(c(O)c1C2=O)C[C@@](O)(C(=O)CO)C[C@@H]3O[C@H]1C[C@H](N)[C@@H](O)[C@H](C)O1` [Epirubicin hydrochloride], for which the glomerular width turned out to be 1.07 ± 0.031.

Turning to `OCCOCCN1CCN(C2=Nc3ccccc3Sc3ccccc32)CC1` [Quetiapine hemifumarate], the glomerular width was 1.07 ± 0.066.

`O=C(Oc1cccc2cccnc12)c1ccccc1` [Benzoxiquine] came in with a glomerular width of 0.56 ± 0.11.

The compound `CC(=O)c1ccc2c(c1)N(CCCN(C)C)c1ccccc1S2` [Acetopromazine maleate salt] registered a glomerular width of 0.924 ± 0.071.

In turn, `O=C1CCc2ccc(OCCCCN3CCN(c4cccc(Cl)c4Cl)CC3)cc2N1` [Aripiprazole] registered a glomerular width of 0.888 ± 0.06.

The compound `C[C@]12CCC(=O)C=C1CC[C@@H]1[C@@H]2[C@@H](O)C[C@@]2(C)[C@H]1CC[C@]2(O)C(=O)CO` [Hydrocortisone base] had a glomerular width of 1.16 ± 0.081.

Compound `O=C1CN2Cc3c(ccc(Cl)c3Cl)N=C2N1` [Anagrelide] had a glomerular width of 0.932 ± 0.098.

The compound `N=C(N)NC(=O)c1nc(Cl)c(N)nc1N` [Amiloride hydrochloride dihydrate] displayed a glomerular width of 0.978 ± 0.074.

On to `CNCC(O)c1ccc(O)c(O)c1` (centres undefined) [Racepinephrine hydrochloride], for which the glomerular width was found to be 0.946 ± 0.011.

Turning to `CCCc1nn(C)c2c(=O)[nH]c(-c3cc(S(=O)(=O)N4CCN(C)CC4)ccc3OCC)nc12` [Sildenafil], the glomerular width was 0.928 ± 0.045.

As to `C[C@]12CC[C@@H]3c4ccc(OS(=O)(=O)O)cc4CC[C@H]3[C@@H]1CCC2=O` [Estropipate], the glomerular width was 0.95203 ± 0.00068.

`COc1c(O[C@@H]2O[C@H](CO)[C@@H](O)[C@H](O)[C@H]2O)cc2c(c1OC)-c1ccc(SC)c(=O)cc1[C@@H](NC(C)=O)CC2` [Thiocolchicoside] displayed a glomerular width of 0.909 ± 0.018.

For the compound `O=C(c1ccccc1)c1ccc2n1CCC2C(=O)O` (centres undefined) [Ketorolac tromethamine], the glomerular width came out at 1.15 ± 0.013.

Turning to `CC#C[C@]1(O)CC[C@H]2[C@@H]3CCC4=CC(=O)CCC4=C3[C@@H](c3ccc(N(C)C)cc3)C[C@@]21C` [Mifepristone], the glomerular width worked out at 1.15 ± 0.027.

`CN(C)c1cc(NC(=O)CNC(C)(C)C)c(O)c2c1C[C@H]1C[C@H]3[C@H](N(C)C)C(O)=C(C(N)=O)C(=O)[C@@]3(O)C(O)=C1C2=O` [Tigecycline]: the glomerular width turned out to be 1.03 ± 0.045.

In turn, `COc1cc([C@@H]2c3cc4c(cc3[C@@H](O[C@@H]3O[C@@H]5CO[C@@H](C)O[C@H]5[C@H](O)[C@H]3O)[C@H]3COC(=O)[C@H]23)OCO4)cc(OC)c1O` [Etoposide] had a glomerular width of 1.052 ± 0.0085.

Take `CC1(C)O[C@@H]2C[C@H]3[C@@H]4C[C@H](F)C5=CC(=O)CC[C@]5(C)[C@H]4[C@@H](O)C[C@]3(C)[C@]2(C(=O)CO)O1` [Flurandrenolide]: the glomerular width is 1.08 ± 0.04.

Compound `CN(C)CCOC1=Cc2ccccc2Sc2ccc(Cl)cc21` [Zotepine] gave a glomerular width of 0.983 ± 0.065.

Compound `CS(=O)(=O)Nc1ccc([N+](=O)[O-])cc1Oc1ccccc1` [Nimesulide] had a glomerular width of 0.837 ± 0.056.

As to `CC1(C)O[C@@H]2C[C@H]3[C@@H]4CCC5=CC(=O)CC[C@]5(C)[C@@]4(F)[C@@H](O)C[C@]3(C)[C@]2(C(=O)CCl)O1` [Halcinonide], the glomerular width was 1.18 ± 0.014.

The compound `CN(Cc1cnc2nc(N)nc(N)c2n1)c1ccc(C(=O)N[C@@H](CCC(=O)O)C(=O)O)cc1` (racemic) [Amethopterin (R,S)] displayed a glomerular width of 0.996 ± 0.022.

The compound `CC(=O)Oc1ccccc1C(=O)O` [Acetylsalicylic acid] registered a glomerular width of 0.951 ± 0.019.

The compound `CCN(CC)CCCC(C)Nc1c2ccc(Cl)cc2nc2ccc(OC)cc12` (centres undefined) [Quinacrine dihydrochloride hydrate] came in with a glomerular width of 1.01 ± 0.016.

The compound `CCCOc1ccc2[nH]c(NC(=O)OC)nc2c1` [Oxibendazol] registered a glomerular width of 0.505 ± 0.067.

The compound `O=C(O)CN(CCN(CC(=O)O)CC(=O)O)CCN(CC(=O)O)CC(=O)O` [Pentetic acid] registered a glomerular width of 0.98 ± 0.017.

`CN(Cc1cnc2nc(N)nc(N)c2n1)c1ccc(C(=O)N[C@@H](CCC(=O)O)C(=O)O)cc1` [Methotrexate] had a glomerular width of 1.0099 ± 0.0002.

Compound `CN1CCC[C@@H]1CCO[C@](C)(c1ccccc1)c1ccc(Cl)cc1` [Clemastine fumarate] gave a glomerular width of 1.01 ± 0.058.

For `OCCN1CCN(CCCN2c3ccccc3Sc3ccc(C(F)(F)F)cc32)CC1` [Fluphenazine dihydrochloride], the glomerular width worked out at 1.07 ± 0.02.

`CN1CCN(CC(=O)N2c3ccccc3C(=O)Nc3cccnc32)CC1` [Pirenzepine dihydrochloride] displayed a glomerular width of 0.9891 ± 0.0015.

On to `CN(C)CCCOc1nn(Cc2ccccc2)c2ccccc12` [Benzydamine hydrochloride], for which the glomerular width was found to be 1.03 ± 0.035.

The compound `CCN(Cc1ccncc1)C(=O)C(CO)c1ccccc1` (centres undefined) [Tropicamide] yielded a glomerular width of 1.08 ± 0.027.

Compound `O=C1CCC(N2C(=O)c3ccccc3C2=O)C(=O)N1` (centres undefined) [Thalidomide] had a glomerular width of 1.21 ± 0.078.

Regarding `O=C(O)c1cn(C2CC2)c2cc(N3CCNCC3)c(F)cc2c1=O` [Ciprofloxacin hydrochloride monohydrate], the glomerular width was 0.94012 ± 0.00024.

The compound `CC(C)(O/N=C(\C(=O)N[C@@H]1C(=O)N2C(C(=O)[O-])=C(C[n+]3ccccc3)CS[C@H]12)c1csc(N)n1)C(=O)O` [Ceftazidime pentahydrate] had a glomerular width of 0.993 ± 0.046.

Compound `c1ccc(C2CN3CCSC3=N2)cc1` (centres undefined) [Tetramisole hydrochloride] showed a glomerular width of 1.05 ± 0.032.
